# Screening results: PubChem BioAssay, National Center for Advancing Translational Sciences (NCATS)
# In the library only some 11% were active in any assay of this set; here they are far more common.
# PLK1 PBD inh = blocks phosphopeptide binding to human PLK1 polo-box domain; P53350; Plk1 PBD binding of FITC phosphopeptide, fluorescence polarization; Potency, µM, inactives show max response, negative = inhibition, actives largely listed as inhibitors; 360,000 tested, 2.8% active; AID 720504; further: series mostly up to about 57 µM; on the % scale 0 is the no-effect control and ±100 the full control effect; nearly all actives have a fitted effect of over 65% in size
# BAZ2B inh = inhibitors of human BAZ2B bromodomain; 360,000 tested, 4.4% active; AID 504333; AlphaScreen BAZ2B-H3K14Ac peptide displacement; Potency, µM (doses to about 114 µM), for the others: at the highest dose activity change, negative = inhibition, hits mostly inhibitors; further: on the % scale 0 is the no-effect control and ±100 the full control effect; nearly all actives have a fitted effect of over 60% in size
#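 Compounds, titrated to a top concentration of 110 uM, were incubated 30 min at room temperature with preformed BAZ2B/acetyl-K14 H3 peptide complex (50 nM each). Proximity signal was measured by AlphaScreen after 20 min with beads.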
# HP1b chromo inh = blocks HP1-beta chromodomain binding to methylated histone tails; AlphaScreen HP1-beta / biotin-H3K9me3 peptide binding; Potency, µM (titrated, usually from 114 µM), for inactives: top-dose activity change, negative = inhibition, usual class: inhibitors; 390,000 tested, 0.56% active; AID 540317; further: nearly all actives have a fitted effect of over 70% in size
# Target sequence (P83916 whole entry, looked up): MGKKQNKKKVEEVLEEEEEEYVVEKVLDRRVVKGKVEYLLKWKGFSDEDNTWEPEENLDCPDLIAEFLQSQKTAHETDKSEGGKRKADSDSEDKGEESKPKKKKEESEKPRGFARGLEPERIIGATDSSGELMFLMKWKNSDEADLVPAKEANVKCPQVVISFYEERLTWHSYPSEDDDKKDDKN
#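 AlphaScreen: HP1-beta (50 nM) preformed 30 min with biotin-H3(1-18)K9me3 peptide (50 nM) in PBS pH 7.4, 0.01% Tween-20. Compound added for 30 min at RT, then streptavidin donor/nickel chelate acceptor beads (10 ug/mL) for 30 min.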
# G9a inh = inhibitors of human histone lysine methyltransferase G9a | Q96KQ7 | Potency, µM (titrated, usually from 102 µM), inactives show at the top dose activity, negative = inhibition, most hits filed as inhibitors | 350,000 tested, 8.8% active | G9a H3K9 monomethylation, AlphaScreen, 2 h; further: on the % scale 0 is the no-effect control and ±100 the full control effect; nearly all actives have a fitted effect of over 75% in size
#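 Chemiluminescent proximity detection of H3K9 monomethylation, read after 10 min bead incubation in the dark. Reaction: 20 nM G9a, 500 nM biotin-H3K9 peptide, 20 uM SAM cofactor, 2 h, room temperature, following 15 min enzyme-compound preincubation.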
# JMJD2A Tudor = inhibitors of human JMJD2A Tudor domain | O75164 | AlphaScreen JMJD2A-Tudor / H3K4me3 peptide binding | Potency, µM (highest dose often 114 µM), inactives show at the highest dose activity change, negative = inhibition, actives largely listed as inhibitors | 390,000 tested, 4.4% active | AID 504339; further: on the % scale 0 is the no-effect control and ±100 the full control effect; nearly all actives have a fitted effect of over 50% in size
# VDR inhibitor = vitamin D3 receptor (human) inhibition; P11473; VDR-SRC2-3 peptide fluorescence polarization, 2 h; Potency, µM, for the others: max response, negative = inhibition, actives largely listed as inhibitors; 400,000 tested, 0.93% active; AID 504847; further: on the % scale 0 is the no-effect control and ±100 the full control effect
# Target sequence (P11473 whole entry, looked up): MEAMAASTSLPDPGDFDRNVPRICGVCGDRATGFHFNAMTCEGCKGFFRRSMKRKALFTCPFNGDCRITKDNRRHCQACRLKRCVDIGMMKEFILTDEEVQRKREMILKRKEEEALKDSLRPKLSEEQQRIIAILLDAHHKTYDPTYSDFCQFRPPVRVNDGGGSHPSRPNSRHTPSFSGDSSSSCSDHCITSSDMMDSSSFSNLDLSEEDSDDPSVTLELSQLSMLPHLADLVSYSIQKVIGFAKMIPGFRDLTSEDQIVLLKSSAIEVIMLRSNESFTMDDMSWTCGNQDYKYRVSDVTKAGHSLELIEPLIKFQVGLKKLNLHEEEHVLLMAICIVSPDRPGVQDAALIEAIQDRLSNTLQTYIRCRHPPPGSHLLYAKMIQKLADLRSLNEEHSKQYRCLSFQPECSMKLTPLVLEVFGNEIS
#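 Fluorescence polarization assay of small-molecule disruption of VDR binding to coregulator peptide SRC2-3. Compounds and controls pin-transferred, then read after 2 h incubation at ambient room temperature.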
# Starred values were filed as active, the others as inactive; ? = inconclusive; nt = no result given; [ ] = dose if it differs, or a comment. The call rests on the fitted dose curve; in most records, active means well fitted curve in the direction sought with a large enough effect; inconclusive means small, poorly fitted or top-dose-only effect, or another doubt; inactive means no such curve, though single readings can be large; an effect the other way counts as inactive or inconclusive. Potency means the concentration at half of the fitted maximal effect.
SMILES,PLK1 PBD inh,BAZ2B inh,HP1b chromo inh,G9a inh,JMJD2A Tudor,VDR inhibitor
Cn1c(=O)c2cc(NC(=O)NCCc3ccccc3)ccc2n1Cc1cccc(C(F)(F)F)c1,-11%,nt,nt,nt,nt,nt
CCc1cc(=O)oc2cc(C)cc(OCc3nn[nH]n3)c12,2%,5%,40%,45µM*,-3%,0%
O=C1CCCCC/C1=N/Nc1ccc(OCc2ccccc2)cc1,-2%,?,14%,32µM*,?,-3%
C=CCc1cccc(C=Nc2cc(Br)ccc2O)c1O,19%,?,9%,45µM*,?,-9%
Cc1cccc(N2C(=O)CC(Sc3ccccc3C(=O)O)C2=O)c1 (stereo unspecified),-23%,-3%,38%,?,45µM*,-11%
COc1ccc(NC(=O)COC(=O)CCc2ccc(S(=O)(=O)N3CCOCC3)cc2)cc1OC,-2%,nt,33%,nt,-8%,-13%
COc1ccc(/C=N/N(C)c2cc(=O)n(C)c(=O)[nH]2)cc1OC,-6%,79µM*,28%,40µM*,-17%,-1%
Fc1ccc(Nc2ccc(-c3ccc(F)cc3)nn2)cc1,3%,10%,27%,26%,-17%,-23%
COCCNC(=S)NCc1cccs1,-4%,-5%,18%,28µM*,-1%,-4%
Cc1oc(-c2ccc(C(=O)NCc3ccccc3Cl)cc2)nc1CN1CCc2ccccc21,nt,?,-3%[57 µM],-31%[59 µM],?,-6%
O=C(NCc1cccnc1)c1ccc(Cn2c(=S)[nH]c3ccc(Br)cc3c2=O)cc1,?,?,49%,-9%,-7%,-12%
COC(=O)c1c(NC(=O)CN2CCC3(O)CCCCC3C2c2ccc(OC)cc2OC)sc(C)c1C (stereo unspecified),21µM*,-20%,?,28µM*,?,-17%
O=C(O)C(S)[C@@H](S)C(=O)O (stereo partly specified),nt,nt,nt,?,nt,4µM*
O=C(CCN1C(=O)c2ccccc2C1=O)N1CCN(Cc2ccc(Cl)cc2Cl)CC1,-8%,4%,14%,40µM*,-19%,-18%
CCCC(NC(=O)Cc1c(C)c2c(cc(C)c3c(C)coc32)oc1=O)C(=O)O (stereo unspecified),-9%,-1%,48%,4%,-16%,8%
COc1ccc(C)cc1NC(=O)C1CCCN(S(=O)(=O)c2cccnc2)C1 (stereo unspecified),-9%,-1%,48%,10%,-3%,1%
Fc1ccc(C2Nc3cccc4cccc(c34)N2)cc1,?,?,?,-37%[2.33 µM],?,-25%
COc1cc([N+](=O)[O-])ccc1NC(=O)/C=C/C(=O)O,-10%,6%,14%,50µM*,-16%,0%
COc1cccc(C2C(C#N)=C(NC(=O)NCc3ccccc3)Oc3ccc4ccccc4c32)c1 (stereo unspecified),nt,nt,nt,nt,-10%,nt
COc1ccc(NC(=O)c2sc3nc4c(cc3c2N)CCCCCC4)cc1Cl,nt,-1%,21%,7%[59 µM],-13%,?
COc1ccc(/C=C2\C(=O)NC(=S)N2C(=O)c2ccc(C)cc2)cc1,-18%,50µM*,-24%,?,56µM*,4%
COc1c(C2=CC(=O)N(C)C2=O)c2c(n1C)C(=O)c1ccccc1C2=O,nt,nt,nt,nt,nt,13µM*
Cc1ccc2c(CN3CCCCC3C)cc(=O)oc2c1 (stereo unspecified),-7%,9%,32%,8%,-4%,-10%
Cc1ccc(S(=O)(=O)N2CCN(CC(=O)NCC3(N4CCOCC4)CCCCC3)CC2)cc1,-5%,-2%,11%,45µM*,-19%,-7%
CCn1c(=O)cc(OCC(=O)N(C)c2ccc(OC)cc2)c2ccccc21,nt,89µM*,16%,-13%[59 µM],-10%,?
SMILES,PLK1 PBD inh,BAZ2B inh,HP1b chromo inh,G9a inh,JMJD2A Tudor,VDR inhibitor
O=C(NCc1ccccc1)c1ccc2c(=O)n(CCCN3CCCC3=O)c(=S)[nH]c2c1,-5%,-11%,32%,45µM*,-17%,1%
CC(C)(C)NC(=O)NC(=O)CSc1nnc(-c2ccccc2F)n1N,-7%,2%,23%,1%[59 µM],-26%,7%
CC1CCC2(CC1)NC(=O)N(CC(=O)NCc1ccc(F)cc1)C2=O (stereo unspecified),-15%,-1%,31%,22%[12.7 µM],-2%,4%
O=C(O)C1CCCCC1C(=O)Nc1cc(C(F)(F)F)ccc1Cl (stereo unspecified),-3%,-1%,16%,nt,-10%,1%
O=[N+]([O-])c1ccc(NC(=S)NCCc2ccc(F)cc2)cc1,?,79µM*,-35%,?,?,-14%
CN1CCN(NC(=O)CN2C(=O)/C(=C/c3c(Cl)cccc3Cl)SC2=S)CC1,-25%,?,20%,56µM*,?,22%
Cc1ccc(NC(=O)c2noc3c2CCC3)cc1C,?,45µM*,50µM*,?,40µM*,-11%
O=CN/C=C/c1cc(F)cc(F)c1F,nt,nt,nt,nt,nt,-3%
COC(=O)c1c(NC(=O)Cc2ccc(OC)c(S(=O)(=O)N3CCOCC3)c2)sc(C)c1C,-11%,-26%,-9%,50µM*,-30%,-15%
COc1cc(/C=C/CN2CCC(C(=O)NC(c3ccc(F)cc3)c3ccc4ccccc4n3)CC2)ccc1OC(C)=O (stereo unspecified),-12%,nt,nt,nt,nt,nt
CCn1cc(/C=C(\NC(=O)c2ccccc2F)C(=O)NCCCn2ccnc2)c2ccccc21,-8%,?,14%,0%,-33%,13%
O=C(O)CCCN1C(=O)/C(=C\c2ccco2)SC1=S,-21%,?,?,45µM*,79µM*,-9%
Clc1cccc(CSc2ccc(-c3cccs3)nn2)c1,nt,112%,112%,135%[59 µM],79%,2%
CN(C)C=Nc1nonc1-c1ccccc1,-2%,4%,42%,9%,-2%,4%
COc1ccc(N2CC(C(=O)Nc3ccc(S(=O)(=O)N4CCCCC4)cc3)CC2=O)cc1 (stereo unspecified),-3%,-22%,15%,nt,-19%,-1%
COc1cccc2cc(C(=O)C3=C(O)C(=O)N(CCN(C)C)C3c3ccc(F)cc3)oc12 (stereo unspecified),-3%,-11%,24%,50µM*,-31%,-9%
O=C(O)CNC(=O)CC1S/C(=N/N=C2/NC(=O)CS2)NC1=O (stereo unspecified),-35%,20µM*,2%,28µM*,22µM*,-5%
CCOC(=O)C(=O)Cc1nc2ccccc2s1,-10%,?,14%,50µM*,-29%,-7%
COc1ccc(NC(=S)NC(=O)c2ccc3c(c2)OCCO3)cc1,-18%,nt,?,nt,?,-27%
CCOc1ccc(N(CC)C(=O)COc2cc(=O)n(CC)c3ccccc23)cc1,27µM*,-13%,-16%,-25%[59 µM],-33%[57.1 µM],-23%
CC(C(=O)Nc1sc2c(c1C#N)CCCCC2)N1C(=O)c2ccccc2C1=O (stereo unspecified),-3%,?,1%,3.2µM*,-33%,4%
